KCNH2 3.1 inh: blocks the human KCNH2 3.1 channel isoform; U2OS KCNH2 3.1, thallium flux FluxOr; stronger effect = lower value; activity change, % (tested at about 1.8 µM); 0.95% of 340,000 active;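 active = maximum activity change below -70%; inconclusive = maximum activity change from -70% to -50%; inactive = maximum activity change above -50%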;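 note: thallium influx rate constant from kinetic fluorescence after stimulation buffer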
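Virally transduced U2OS (3.1 isoform, 4 h infection in dark at RT) → overnight 37 C → FluxOr + Red40 in HBSS/HEPES, 45 min → stimulation buffer, 2 min kinetic read → rate constant vs DMSO controls.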
hERG WT inh: inhibitors of human wildtype KCNH2 potassium channel. Q12809. U2OS, BacMam KCNH2, thallium flux FluxOr; stronger effect = lower value. activity change, % at 1.84 µM. 0.37% of 340,000 active. AID 720551;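 active = maximum activity change below -70%; inconclusive = maximum activity change between -70% and -50%; inactive = maximum activity change above -50%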
Target sequence (Q12809 whole entry, looked up): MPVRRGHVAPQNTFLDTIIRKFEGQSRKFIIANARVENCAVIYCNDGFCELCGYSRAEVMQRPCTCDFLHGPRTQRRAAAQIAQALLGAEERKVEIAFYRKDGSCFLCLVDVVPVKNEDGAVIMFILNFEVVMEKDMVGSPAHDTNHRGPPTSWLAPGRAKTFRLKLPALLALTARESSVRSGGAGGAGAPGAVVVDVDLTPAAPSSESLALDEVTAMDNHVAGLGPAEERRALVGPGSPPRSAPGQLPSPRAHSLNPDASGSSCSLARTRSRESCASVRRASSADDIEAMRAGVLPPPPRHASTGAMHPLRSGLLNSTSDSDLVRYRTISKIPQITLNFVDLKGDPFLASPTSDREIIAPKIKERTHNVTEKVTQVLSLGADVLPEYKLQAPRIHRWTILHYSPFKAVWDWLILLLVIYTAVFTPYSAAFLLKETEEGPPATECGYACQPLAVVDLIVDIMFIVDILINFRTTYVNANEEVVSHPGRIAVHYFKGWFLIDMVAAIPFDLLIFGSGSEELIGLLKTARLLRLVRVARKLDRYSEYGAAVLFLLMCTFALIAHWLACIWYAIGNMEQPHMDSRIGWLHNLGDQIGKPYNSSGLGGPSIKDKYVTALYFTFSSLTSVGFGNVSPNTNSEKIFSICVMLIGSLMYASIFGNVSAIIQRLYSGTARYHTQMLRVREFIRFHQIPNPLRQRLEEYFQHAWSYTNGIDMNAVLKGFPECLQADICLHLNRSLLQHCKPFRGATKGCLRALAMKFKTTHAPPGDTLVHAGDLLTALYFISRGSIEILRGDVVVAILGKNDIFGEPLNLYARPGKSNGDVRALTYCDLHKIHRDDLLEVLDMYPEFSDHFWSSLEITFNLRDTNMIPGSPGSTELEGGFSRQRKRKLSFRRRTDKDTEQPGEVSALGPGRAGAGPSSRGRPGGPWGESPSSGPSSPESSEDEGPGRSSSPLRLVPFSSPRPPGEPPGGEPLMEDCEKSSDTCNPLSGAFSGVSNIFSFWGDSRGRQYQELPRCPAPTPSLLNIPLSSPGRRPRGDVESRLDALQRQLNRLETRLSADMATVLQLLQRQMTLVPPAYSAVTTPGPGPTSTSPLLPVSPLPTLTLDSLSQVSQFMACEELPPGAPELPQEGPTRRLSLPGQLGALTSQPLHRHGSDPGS
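U2OS cells transduced with wild-type KCNH2 virus are loaded with FluxOr dye for 45 min, and thallium flux is measured in kinetic reads before and after stimulation buffer. Rate constants are normalized to DMSO controls.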
SW480 rereplic: induces DNA re-replication in SW480 colon adenocarcinoma cells; 1.8% of 340,000 active; SW480 DNA re-replication, Hoechst DNA content imaging, 48 h; Potency, µM (titrated, usually from 46.1 µM), most hits filed as activators; note: nearly all actives have a fitted effect of over 55% in size
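250 cells/well; 23 nL cpd via pin tool; 48 hr, 37 C, 5% CO2; Hoechst 40 min; imager read of total nuclear intensity, ex 405/em 500-530 nm.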
MCF10A rereplic: DNA re-replication induction in MCF 10a cells; Potency, µM (top dose mostly 46.1 µM), actives largely listed as activators; 2.9% of 350,000 active; MCF 10A DNA re-replication, Hoechst nuclear intensity, 48 h; note: nearly all actives have a fitted effect of over 50% in size
KB-3-1 cytotox: KB-3-1 parental cell cytotoxicity; KB-3-1 viability, CellTiter-Glo ATP luminescence, 72 h; Potency, µM (top dose mostly 46.1 µM), most hits filed as cytotoxic; 1.4% of 400,000 active; AID 1347075; note: nearly all actives have a fitted effect of over 60% in size
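72 h, 37 °C compound treatment of KB-3-1 parental cells; CellTiter-Glo added, 10 min, luminescence read. Data corrected against DMSO-only plates and normalized before curve fitting.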
KB-V1 MDR tox: kills drug-selected multidrug resistant KB-V1 cells. KB-V1 MDR cells viability, CellTiter-Glo, 72 h. Potency, µM (series often up to 46.1 µM), most hits filed as cytotoxic. 3.4% of 400,000 active. AID 1347076; note: nearly all actives have a fitted effect of over 60% in size
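KB-V1 MDR subline cells in DMEM (phenol-red free, 10% FBS) exposed to compounds in qHTS concentration series for 72 h at 37 degrees C. Viability read by CellTiter-Glo luminescence; concentration-effect curves fitted after normalization and correction.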
Large screens that a line does not name were inactive. A selection: hits, their analogues and other compounds. The true share with any hit is near 7.6%. Unless noted, calls come from the whole dose curve; as a rule, active = well fitted curve in the direction sought with a large enough effect; inconclusive = small, poorly fitted or top-dose-only effect, or another doubt; inactive = no such curve, though single readings can be large; an effect the other way counts as inactive or inconclusive.

COc1ccc(-c2noc(N3CCC(C(=O)NCCCN4CCCCC4)CC3)n2)cc1	none
CSc1nc(=O)[nH]c2nc[nH]c12	none (no result: KCNH2 3.1 inh, hERG WT inh, SW480 rereplic, MCF10A rereplic)
Cc1cc(C)c(C(=O)COC(=O)c2cccnc2Cl)c(C)c1	none
CC(C)(C)c1ccc(/C=C(\c2nc3ccccc3[nH]2)S(=O)(=O)c2ccccc2)cc1	SW480 rereplic 8.2µM, MCF10A rereplic 5.2µM, KB-3-1 cytotox inconclusive, KB-V1 MDR tox inconclusive
O=C(CSc1ccc(-c2ccc(F)cc2)nn1)NC1CCCCC1	MCF10A rereplic inconclusive, KB-V1 MDR tox inconclusive
Cc1noc(/C=C/c2cccs2)c1S(=O)(=O)N1CCC(C(=O)NCCCN2CCCC(C)C2)CC1 (stereo unspecified)	SW480 rereplic inconclusive
Cc1cccc(-n2c(N)c(C(=O)NCCN3CCOCC3)c3nc4ccccc4nc32)c1	SW480 rereplic inconclusive, MCF10A rereplic 20.6µM
CCOC(=O)c1c(-c2ccccc2)csc1NC(=O)c1ccc(S(=O)(=O)N2CCOCC2)cc1	SW480 rereplic inconclusive, MCF10A rereplic 12µM
CCOC(=O)c1c(NC(=O)CSc2nc3c(c(=O)n(C)c(=O)n3C)n2CC)sc(C)c1C	KB-V1 MDR tox 9.2µM
CCOC(=O)c1cnc2cc(C(F)(F)F)ccc2c1N1CCN(c2ccc(F)cc2)CC1	none (no result: KCNH2 3.1 inh, hERG WT inh, SW480 rereplic, MCF10A rereplic)
Cc1cc(C(=O)N/N=C/c2ccc3c(c2)OCO3)c(C)o1	KB-V1 MDR tox inconclusive
COc1cc(C(=O)O)cc(NC(=O)c2cccs2)c1OC	KB-V1 MDR tox inconclusive
CCOc1ccc(S(=O)(=O)NCCC(=O)Nc2nnc(C)s2)cc1	none
Cc1cc(C)n(-c2nc(SCCN(C)C)c3c4c(sc3n2)COC(C)(C)C4)n1	KCNH2 3.1 inh -137, hERG WT inh inconclusive, SW480 rereplic inconclusive, MCF10A rereplic inconclusive, KB-V1 MDR tox inconclusive
O=C(Cc1sc(-c2ccccc2)nc1-c1ccccc1)Nc1ccccc1	MCF10A rereplic inconclusive
Cc1ccc(C)c(N2CCN(C(=O)c3cccn3-c3nnc(N4CCCCC4)s3)CC2)c1	none (no result: KCNH2 3.1 inh, hERG WT inh, SW480 rereplic, MCF10A rereplic)
Nc1nc2ccc(-c3nc4ccccc4o3)cc2s1	MCF10A rereplic inconclusive, KB-3-1 cytotox 5.8µM, KB-V1 MDR tox 1µM
Cc1cc(C(=O)COC(=O)c2ccccc2O)c(C)n1CC1CCCO1 (stereo unspecified)	KB-V1 MDR tox inconclusive
CCCCNC1=CC(=O)C(=O)c2ccccc21	none (no result: hERG WT inh)
C=CCOC(=O)C1=C[C@@H](c2cn(C(C)=O)c3ccccc23)C[C@@H](OCc2ccc(CO)cc2)O1	MCF10A rereplic 23µM
COc1cccc(-c2noc(CCCC(=O)NC3CCCC3)n2)c1	SW480 rereplic 21µM
O=C(Nc1cccc(S(=O)(=O)NC2=NCCCCC2)c1)c1cc(-c2ccco2)nc2ccccc12	SW480 rereplic inconclusive, MCF10A rereplic 16µM
O=c1c2c(nc3c(-c4ccccc4)c[nH]n13)CCCC2	KB-3-1 cytotox 21µM, KB-V1 MDR tox inconclusive
O=C(N/N=C/c1ccc2c(c1)OCO2)c1cc(-c2ccco2)nc2ccccc12	SW480 rereplic 15µM, MCF10A rereplic inconclusive, KB-3-1 cytotox inconclusive, KB-V1 MDR tox inconclusive
O=C(Cc1cccs1)Nc1nc(-c2ccc(F)cc2F)cs1	SW480 rereplic inconclusive, MCF10A rereplic inconclusive, KB-3-1 cytotox 23µM, KB-V1 MDR tox inconclusive
CC(C)(C)OC(=O)N1Cc2ccccc2C[C@H]1C(=O)NCC(=O)NC1CCCCC1	none
O=C(O)c1ccccc1NCc1cccs1	none
Cc1cc(Cl)ccc1OCCCC(=O)N/N=C/c1cccc([N+](=O)[O-])c1	none
COc1ccc(CCNC(=O)C2CCC(=O)N(CC3CCCCC3)C2)cc1 (stereo unspecified)	MCF10A rereplic inconclusive (no result: KB-3-1 cytotox, KB-V1 MDR tox)
COCC(=O)NC1(c2nnnn2CCOC(=O)Nc2ccc(Cl)cc2)CCCCC1	MCF10A rereplic inconclusive, KB-V1 MDR tox inconclusive
CCOC(=O)c1[nH]c2cc(OC)c(OC)cc2c1NC(=O)c1ccc2c(c1)OCO2	none
COc1cccc(OC)c1C(=O)Nn1c(-c2cccc(C)c2)nc2ccccc2c1=O	KCNH2 3.1 inh inconclusive
Cc1cccc(/C=C/c2onc(C)c2[N+](=O)[O-])n1	SW480 rereplic inconclusive, MCF10A rereplic 7.3µM, KB-3-1 cytotox 10µM, KB-V1 MDR tox inconclusive
O=C(c1ccncc1)N1CCN(CCc2ccccc2)CC1	SW480 rereplic inconclusive, MCF10A rereplic 18µM
CCOCCOC(=O)c1[nH]c2c(c1C)C(=O)CC(c1cccs1)C2 (stereo unspecified)	SW480 rereplic 1.2µM, MCF10A rereplic inconclusive, KB-3-1 cytotox 0.92µM, KB-V1 MDR tox 1.2µM
Cc1ccc(S(=O)(=O)N2C[C@H]3[C@H]4C(=O)N(C)C(=O)[C@H]4CC(=O)[C@H]3[C@@H]2c2ccccc2Cl)cc1	none (no result: KCNH2 3.1 inh, hERG WT inh, SW480 rereplic, MCF10A rereplic)
COC(=O)N/N=C/c1ccc(-c2ccccc2Cl)o1	KB-3-1 cytotox inconclusive, KB-V1 MDR tox 6.5µM
Cc1ccc(C(C(=O)NC2CCCCC2)N(C(=O)Cc2c[nH]c3ccccc23)c2ccccc2)o1 (stereo unspecified)	MCF10A rereplic inconclusive, KB-3-1 cytotox 18µM, KB-V1 MDR tox 4.1µM
Cc1cc(F)ccc1NC(=O)C1CCN(C(=O)c2cnn(-c3ccccc3)c2-n2cccc2)CC1	none (no result: KCNH2 3.1 inh, hERG WT inh, SW480 rereplic, MCF10A rereplic)
CNC(=O)/C(C#N)=C/c1c(N(Cc2ccccc2)Cc2ccccc2)nc2c(C)cccn2c1=O	MCF10A rereplic inconclusive, KB-3-1 cytotox 16.4µM, KB-V1 MDR tox 23.1µM
COc1ccc(CC(=O)NCC2CCCN(Cc3cc(OC)cc(OC)c3)C2)cc1 (stereo unspecified)	none
O=C(N/N=C/c1sc(N2CCOCC2)nc1-c1ccccc1)c1cccc(S(=O)(=O)N2CCCC2)c1	MCF10A rereplic 15µM, KB-3-1 cytotox 3.7µM, KB-V1 MDR tox inconclusive
O=C(/C=C/c1ccc2c(c1)OCCCO2)c1ccc2ccccc2c1O	MCF10A rereplic 18µM, KB-V1 MDR tox inconclusive
O=C(O)c1ccc(/C=C(\c2nc3ccccc3[nH]2)c2nc3ccccc3s2)cc1	SW480 rereplic 12µM, MCF10A rereplic inconclusive, KB-3-1 cytotox inconclusive
Cc1onc(-c2c(F)cccc2Cl)c1C(=O)NC(=S)NC1CCS(=O)(=O)C1 (stereo unspecified)	KB-V1 MDR tox 23.1µM
CSS(=O)(=O)c1cccc2cccnc12	SW480 rereplic inconclusive, MCF10A rereplic 18µM
O=C(Nc1cc(S(=O)(=O)N2CCOCC2)ccc1N1CCCC1)c1ccc(F)cc1	none
Cc1cccc2sc(NC(=O)CCNS(=O)(=O)c3cccc4nonc34)nc12	KB-3-1 cytotox inconclusive, KB-V1 MDR tox 23µM
